Over roughly 33,000 sequences, “E-score (-0.5 to 0.5)” has its median near -0.041; the highest 2% begin near 0.37. The sample holds the highest values, similar sequences and a random draw of the others, so the mix is not that of the screen.

The test deals with T1, Ecm22 (UniProt Q05958).
T1 sequence: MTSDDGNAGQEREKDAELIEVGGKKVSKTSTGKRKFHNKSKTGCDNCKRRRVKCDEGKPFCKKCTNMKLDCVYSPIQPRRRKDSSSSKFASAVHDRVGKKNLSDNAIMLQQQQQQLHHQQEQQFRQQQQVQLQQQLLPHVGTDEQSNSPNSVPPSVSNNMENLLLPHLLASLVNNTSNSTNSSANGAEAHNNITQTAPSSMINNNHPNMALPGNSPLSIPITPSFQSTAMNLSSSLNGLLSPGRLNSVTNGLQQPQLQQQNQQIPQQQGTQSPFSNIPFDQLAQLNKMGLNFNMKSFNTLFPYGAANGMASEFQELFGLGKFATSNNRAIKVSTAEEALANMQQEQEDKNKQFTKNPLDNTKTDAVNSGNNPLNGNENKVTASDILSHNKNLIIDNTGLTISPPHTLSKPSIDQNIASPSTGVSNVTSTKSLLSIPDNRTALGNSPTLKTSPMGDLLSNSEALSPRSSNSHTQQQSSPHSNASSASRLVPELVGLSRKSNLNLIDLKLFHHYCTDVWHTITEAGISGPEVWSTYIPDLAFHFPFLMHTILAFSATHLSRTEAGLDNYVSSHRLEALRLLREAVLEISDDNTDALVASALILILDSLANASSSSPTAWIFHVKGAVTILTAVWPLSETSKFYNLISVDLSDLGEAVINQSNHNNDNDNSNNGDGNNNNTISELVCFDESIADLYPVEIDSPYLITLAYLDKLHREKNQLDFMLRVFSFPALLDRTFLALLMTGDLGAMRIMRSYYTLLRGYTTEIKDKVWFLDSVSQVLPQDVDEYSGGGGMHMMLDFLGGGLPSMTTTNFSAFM
Briefly: PBM E-score (8-mer binding enrichment) (E-score (-0.5 to 0.5)); higher = stronger / more preferred TF binding. As to conditions: protein concentration: 200 nM; construct: GST-full length. As to the method: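 Universal 'all 10-mer' protein binding microarrays (Agilent AMADID 015681) probed with GST-tagged S. cerevisiae TFs (full-length or DBD) made by in vitro transcription/translation (PURExpress), about 100-200 nM. Bound TF was detected with fluorescent anti-GST. Each ungapped 8-mer (which stands for itself and its reverse complement) is scored by the PBM enrichment score (E-score), a modified Wilcoxon-Mann-Whitney statistic from -0.5 to +0.5, computed with the Universal PBM Analysis Suite. Scale: above 0.35 generally sequence-specific binding.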
For the sequence TAGGACGA, the “PBM E-score” value was determined as -0.216.
The figure for AAGAACGG is 0.243.
As to ACCGAGCG, the “PBM E-score” value was determined as 0.292.
The figure for ACAGAAGC is -0.0614; for GCGTATAC it is 0.406; for GTACGGAC it is 0.372.
The figure for TTACGAAA is 0.403.
The figure for TACTGACA is 0.0366; for GATAGACC it is 0.0888.
Regarding ATAACGAA, the “PBM E-score” value came to 0.185.
In the case of CCGTACCG, the “PBM E-score” value stood at 0.455.
Take AGCGAGCT: the “PBM E-score” value was 0.309.
The figure for AGCCACGC is -0.14; for GCGGTAAA it is 0.173; for ACGAGAGC it is 0.399.
For the sequence GACGACTC, the “PBM E-score” value is -0.0985.
The figure for CGTAGCTC is 0.32; for AGTTCCTC it is -0.117.
As for AGCTGCGG, the “PBM E-score” value is -0.00448.
The figure for CATACGCG is 0.269; for AGACTCAC it is -0.22; for CCCTCAAA it is -0.157.
The figure for TCACGAGA is 0.0348; for CGTTTACC it is 0.435; for AAACTGAC it is 0.00573.
The figure for ACGGTACG is 0.436; for ACAGAGCG it is 0.00751.
Turning to AATACGAA, the “PBM E-score” value came to 0.419.
The figure for CCTAAAAG is -0.201; for CCCGCTGA it is -0.32.
The figure for AACGTATT is 0.229; for ACTTCACG it is -0.0496; for CAAAAGTA it is -0.0653.
The figure for AACGATGA is 0.386; for AGCGTACC it is 0.251.
Turning to GACGACGC, the “PBM E-score” value is 0.145.
The figure for GACGACTA is -0.121.
ACCCGTAT: the “PBM E-score” value amounted to 0.391.
The figure for CGTACGGC is 0.385; for ATTCAAGG it is -0.157; for CCCCCTGC it is -0.162.
The figure for AGGGACGG is -0.256; for GTTTCGAA it is -0.00209; for AACCGAGA it is 0.312.
As to TCTTTACA, the “PBM E-score” value is -0.132.
The figure for AATTCGTC is 0.0772.
For ACCGTAGA, the “PBM E-score” value stood at 0.0719.
The figure for ATGGAACG is 0.402; for TACGAAGA it is 0.444.
The figure for AGTCTACC is -0.156.
The figure for TGGCACCA is -0.213; for ACGACGGG it is 0.393.
With AGTACGGC, the “PBM E-score” value is 0.339.
For AAGAGGTG, the “PBM E-score” value turned out to be -0.0239.
The figure for CACGAAGG is 0.0498; for AAGCCGAA it is -0.0177; for ATTCTACC it is -0.12.
Take AAGACGTC: the “PBM E-score” value is 0.00719.
The figure for CGGACGAG is -0.0963.
The figure for ACGTTCTA is 0.0664; for GCGTGGGA it is 0.0285; for GATCCCGC it is 0.0461.
The figure for GGCGTACA is 0.16; for TGTACGAA it is 0.48; for AGTATGAA it is 0.0349.
Regarding CCTTGGCG, the “PBM E-score” value was -0.159.
The figure for CCAAGGGA is -0.0775; for CGAGCACA it is 0.225.
The figure for ATGAGAAT is -0.0978; for CCACTTCC it is 0.0365.
The figure for ACTGCTGA is -0.19; for AGTACCCA it is -0.208.
For the sequence AGCGCCGC, the “PBM E-score” value was -0.188.
The figure for GACGAACA is 0.0113.
On to CAGGGGAA, for which the “PBM E-score” value is -0.0465.
The figure for CTATACGC is 0.403.
The figure for AGTCCGGC is -0.138.
The figure for CACGTACA is 0.216; for GAATCGTA it is 0.38; for AAACGAGT it is 0.456.
Consider CGATAAAC, for which the “PBM E-score” value came to 0.259.
Take CCGAGGAC: the “PBM E-score” value is 0.207.
The figure for CGTATGAG is 0.354; for ATGACGTG it is -0.166.
The figure for CAATCGTC is -0.0527.
The figure for CGTAACGA is 0.338.
Take ACGACGGC: the “PBM E-score” value came out at 0.37.
The figure for AACGTCGA is 0.178.
The figure for CCCGAAGC is -0.0995.
Consider CTTGTGGC, for which the “PBM E-score” value was -0.239.
The figure for AGGGTTAT is -0.0839; for GAACCGGC it is -0.0167; for CCCAACCA it is 0.0792.
The figure for TAGACCGA is 0.175; for TGGACCCA it is -0.131.
The figure for CCGTAAGA is 0.164.
CTTACGAC: the “PBM E-score” value came to 0.394.
On to TCGTAACA, for which the “PBM E-score” value amounted to 0.425.
The figure for GAGGTTGA is -0.0744.
For the sequence GACGACCA, the “PBM E-score” value is 0.097.
The figure for GCTCGTGA is 0.171.
In the case of ATTCGTTC, the “PBM E-score” value was found to be 0.432.

The record behind these values is the supplement of paper PMC3334620.
